Data published in PubChem BioAssay.
Calls of active or inactive are those of the source.

Key:
[1] = system: Human papillomavirus type 1a protein E7 (residues 44-93); assay: HPV1a E7 fragment binders on microarrays, primary screen, biochemical, small-molecule microarray, residues 44-93, 635 nm fluorescence (AID 1108); details: small-molecule microarray binding, fluorescence 635 nm; higher = more signal;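 also: E7 fragment applied at 1 µg/mL in TBST for 1 h at 4 C; score combines spot fluorescence with its signal to noise ratio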
[2] = modulators of HCV replicon luciferase signal, primary screen, HCV replication inhibitor project, Huh7 cells, luciferase reporter (AID 1109); details: 48 h, higher = more signal;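 also: huh7 hepatoma cells harbouring a luciferase neomycin HCV replicon reporter; luciferase luminescence as measure of HCV replicon replication; test concentration not given here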
[3] = molecular target: Left-right determination factor 2 (Homo sapiens) (UniProt O00292); assay: LEFTY2 binders on small-molecule microarrays, primary screen, biochemical, small-molecule microarray, 635 nm fluorescence scan (AID 1110); details: LEFTY2 binding, higher = more signal
[4] = molecular target: Calmodulin-1 (Homo sapiens) (UniProt P0DP23); assay: CALM1 binders on microarrays, EGTA buffer, profiling panel, biochemical, small-molecule microarray, Cy5-labelled CALM1 (AID 1111); details: Cy5-CALM1 binding fluorescence, higher = more signal;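 also: labelled calmodulin applied in Tris saline Tween buffer holding calcium plus EGTA and DTT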
[5] = molecular target: Calmodulin-1 (Homo sapiens) (UniProt P0DP23); assay: calcium-bound CALM1 binders on microarrays, profiling panel, artefact control for SMM control-protein annotation, biochemical, small-molecule microarray, Cy5-labelled CALM1, plus calcium (AID 1112); details: Cy5-CALM1 binding fluorescence, higher = more signal;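 also: score merges spot fluorescence with signal to noise from triplicate slides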
[6] = small-molecule microarray binders of probe aWnt5a, primary screen, biochemical, biotinylated probe, 635/667 nm fluorescence (AID 1113); details: higher = more signal;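 also: score merges 667 nm fluorescence intensity with signal-to-noise per printed feature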
[7] = small-molecule microarray binders of probe aShh, primary screen, biochemical, biotinylated probe, 635/667 nm fluorescence (AID 1114); details: higher = more signal;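 also: probe is biotin-labelled aShh protein from a stem cell growth factor screen; measures binding of labelled protein to compounds printed on the slide; score merges feature fluorescence at 667 nm with signal-to-noise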
[8] = small-molecule microarray binders of probe aNog, primary screen, biochemical, biotinylated probe, 635/667 nm fluorescence (AID 1115); details: higher = more signal;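 also: probe is biotinylated aNog protein used at 0.15 µg/mL for 1 h at 4 C; z-score combines 667 nm fluorescence of each spot with its signal to noise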
[9] = molecular target: Torsin-1A-interacting protein 1 (Homo sapiens) (UniProt Q5JTV8); assay: LAP1 binders from COS7 cell lysate, primary screen, small-molecule microarray, 635/667 nm fluorescence (AID 1116); details: COS7-hLAP1 lysate binding, 635 nm fluorescence, higher = more signal
[10] = molecular target: Alpha-bungarotoxin (Bungarus multicinctus) (UniProt P60615); assay: alpha-bungarotoxin binders on microarray, profiling panel, artefact control for SMM control protein annotation, biochemical, small-molecule microarray, Alexa647 label, 635/667 nm fluorescence (AID 1117); details: alpha-BTX-A647 binding fluorescence, higher = more signal
[11] = molecular target: Albumin (Bos taurus) (UniProt P02769); assay: bovine serum albumin binders on microarray, profiling panel, artefact control for SMM control protein annotation, biochemical, small-molecule microarray, Alexa647 label, 635/667 nm fluorescence (AID 1118); details: BSA-A647 binding, fluorescence 635 nm, higher = more signal;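 also: score merges 667 nm emission intensity and signal-to-noise per printed compound spot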
[12] = small-molecule microarray binders of probe aXIP, primary screen, biochemical, NeuroSMM set, 635/667 nm fluorescence (AID 1119); details: higher = more signal, called active from +8 up or from −8 down;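 also: probe is the protein aXip251-270 applied at 1 µg/mL to compound-printed slides; binding of probe to printed compounds measured as 667 nm fluorescence plus signal to noise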
[13] = small-molecule binders of probe aNOTCH3, primary screen, biochemical, small-molecule microarray, 635/667 nm fluorescence (AID 1120); details: higher = more signal;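 also: probe is a biotin-tagged antibody raised against NOTCH3 rather than NOTCH3 protein; score merges spot fluorescence near 667 nm with spot signal to noise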
[14] = small-molecule binders of probe aNOTCH2, primary screen, biochemical, small-molecule microarray, 635/667 nm fluorescence (AID 1121); details: higher = more signal;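 also: score merges feature fluorescence read at 667 nm with its signal to noise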
[15] = molecular target: Carbonic anhydrase 2 (Homo sapiens) (UniProt P00918); assay: CAII small-molecule binders, profiling panel, biochemical, small-molecule microarray, Alexa647-labelled CAII (AID 1122); details: CAII-A647 binding fluorescence, higher = more signal
[16] = COS7 lysate on small-molecule microarray, probe aHis, 635 nm (AID 1123); details: COS7 cell lysate, fluorescence, higher = more signal;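 also: z-score combines 667nm fluorescence intensity with signal-to-noise per printed compound spot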
[17] = compound binding in COS7 lysate, probe aLAP1, primary screen, cell lysate, small-molecule microarray (AID 1124); details: probe aLAP1, fluorescence, higher = more signal;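 also: lysate comes from COS7 cells expressing LAP1 and is applied at 0.3 µg/mL; score merges spot fluorescence near 667 nm with signal-to-noise over triplicate slides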
[18] = system: Sam68 (KHDRBS1); assay: Sam68 small-molecule binders, primary screen, biochemical, small-molecule microarray, 635 nm fluorescence (AID 1125); details: small-molecule microarray binding, higher = more signal;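 also: score merges 667 nm channel intensity with signal to noise over triplicate slides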
[19] = system: Chordin-like protein 2 (CHRDL2); assay: CHRDL2 small-molecule binders, primary screen, biochemical, small-molecule microarray, 635 nm fluorescence (AID 1126); details: small-molecule microarray binding, fluorescence 635 nm; higher = more signal;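 also: printed compound slides probed with Chrdl2 protein at 4 µg/mL for 1 h at 4 C; score merges 667 nm emission intensity with signal to noise over three replicate slides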
[20] = molecular target: Concanavalin-A (Canavalia ensiformis) (UniProt P02866); assay: ConA small-molecule binders, primary screen, artefact control for SMM control protein annotation, biochemical, small-molecule microarray, Alexa647 label, 635 nm (AID 1127); details: ConA-A647 binding fluorescence, higher = more signal;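 also: z combines 667 nm emission intensity with signal-to-noise across three replicate slides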
Sequence of Concanavalin-A (Canavalia ensiformis) (P02866 whole entry, looked up): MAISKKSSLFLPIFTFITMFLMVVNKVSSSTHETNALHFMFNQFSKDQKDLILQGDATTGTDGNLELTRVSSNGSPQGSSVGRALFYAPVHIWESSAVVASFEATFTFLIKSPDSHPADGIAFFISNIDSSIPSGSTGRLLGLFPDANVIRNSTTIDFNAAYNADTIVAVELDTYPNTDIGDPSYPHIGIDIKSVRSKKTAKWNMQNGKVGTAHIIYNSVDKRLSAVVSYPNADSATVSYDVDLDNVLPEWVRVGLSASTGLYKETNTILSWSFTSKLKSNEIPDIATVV

Sequence of Alpha-bungarotoxin (Bungarus multicinctus) (P60615 whole entry, looked up): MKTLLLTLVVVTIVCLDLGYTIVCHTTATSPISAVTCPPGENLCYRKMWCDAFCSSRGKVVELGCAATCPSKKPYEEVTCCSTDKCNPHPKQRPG
Sequence of Torsin-1A-interacting protein 1 (Homo sapiens) (Q5JTV8 whole entry, looked up): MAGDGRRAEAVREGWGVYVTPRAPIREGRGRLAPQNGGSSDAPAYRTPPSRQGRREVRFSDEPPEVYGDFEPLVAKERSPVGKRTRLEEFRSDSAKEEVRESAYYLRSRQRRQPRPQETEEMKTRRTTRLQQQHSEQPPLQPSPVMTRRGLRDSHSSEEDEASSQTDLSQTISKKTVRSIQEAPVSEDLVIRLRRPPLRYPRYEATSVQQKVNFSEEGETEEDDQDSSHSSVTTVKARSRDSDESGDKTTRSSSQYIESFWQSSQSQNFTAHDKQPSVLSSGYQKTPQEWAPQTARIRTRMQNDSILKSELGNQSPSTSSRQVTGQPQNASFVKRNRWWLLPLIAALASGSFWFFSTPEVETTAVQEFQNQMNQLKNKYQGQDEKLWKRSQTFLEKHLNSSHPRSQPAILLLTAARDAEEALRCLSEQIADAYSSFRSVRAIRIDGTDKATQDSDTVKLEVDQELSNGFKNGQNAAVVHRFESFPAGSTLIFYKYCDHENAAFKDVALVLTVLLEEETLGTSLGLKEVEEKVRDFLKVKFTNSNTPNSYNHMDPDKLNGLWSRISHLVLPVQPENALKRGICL
Sequence of Left-right determination factor 2 (Homo sapiens) (O00292 whole entry, looked up): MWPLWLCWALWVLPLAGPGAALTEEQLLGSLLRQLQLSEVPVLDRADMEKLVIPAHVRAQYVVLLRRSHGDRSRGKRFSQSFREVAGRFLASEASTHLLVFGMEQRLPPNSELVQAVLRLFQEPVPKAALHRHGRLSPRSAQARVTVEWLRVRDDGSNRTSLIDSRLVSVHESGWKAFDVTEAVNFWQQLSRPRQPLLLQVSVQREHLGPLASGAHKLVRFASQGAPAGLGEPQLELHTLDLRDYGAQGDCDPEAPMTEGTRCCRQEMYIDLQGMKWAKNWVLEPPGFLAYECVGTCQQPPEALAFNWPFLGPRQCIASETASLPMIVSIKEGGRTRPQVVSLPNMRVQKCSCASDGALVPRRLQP
Sequence of Albumin (Bos taurus) (P02769 whole entry, looked up): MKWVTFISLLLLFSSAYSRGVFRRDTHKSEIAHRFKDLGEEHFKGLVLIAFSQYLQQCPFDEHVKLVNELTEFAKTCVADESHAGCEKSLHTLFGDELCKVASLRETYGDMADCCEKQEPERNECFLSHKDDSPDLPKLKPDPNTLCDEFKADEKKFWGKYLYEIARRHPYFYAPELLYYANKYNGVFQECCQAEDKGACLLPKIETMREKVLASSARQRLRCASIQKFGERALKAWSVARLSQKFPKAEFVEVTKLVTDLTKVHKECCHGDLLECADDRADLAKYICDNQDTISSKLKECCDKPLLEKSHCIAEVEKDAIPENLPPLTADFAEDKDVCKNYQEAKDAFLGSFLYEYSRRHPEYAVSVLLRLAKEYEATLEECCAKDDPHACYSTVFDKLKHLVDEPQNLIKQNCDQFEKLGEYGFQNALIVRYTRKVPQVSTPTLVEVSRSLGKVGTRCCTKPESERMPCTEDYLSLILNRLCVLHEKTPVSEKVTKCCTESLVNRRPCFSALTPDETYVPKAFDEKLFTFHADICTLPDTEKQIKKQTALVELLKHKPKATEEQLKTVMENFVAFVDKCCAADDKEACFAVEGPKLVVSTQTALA

Structure (SMILES)	composite z-score [1]	z-score [2]	composite z-score [3]	composite z-score [4]	composite z-score [5]	composite z-score [6]	composite z-score [7]	composite z-score [8]	composite z-score [9]	composite z-score [10]	composite z-score [11]	composite Z-score [12]	composite z-score [13]	composite z-score [14]	composite z-score [15]	composite z-score [16]	composite z-score [17]	composite z-score [18]	composite z-score [19]	composite z-score [20]
O=C1C[C@@](C(=O)NCc2ccccc2)(c2ccc([N+](=O)[O-])cc2)[C@@H](c2ccc(CO)cc2)N1C1CCCCC1	0.653	-1.24	0.399	-0.175	-0.386	0.0273	0.0697	0.786	1.46	1.72	-0.77	1.06 (inactive)	0.14	0.0847	0.317	2.89	1.76	1.03	0.575	1.07
O=C1C[C@]2(c3ccc([N+](=O)[O-])cc3)C(=O)N(C3CC3)c3cc(CO)ccc3[C@H]2N1C1CCCCC1	0.481	0.82	0.0985	-0.301	-0.931	-0.178	-0.0146	-0.383	-0.0456	0.637	-0.806	0.127 (inactive)	-0.103	-0.172	-0.0953	0.792	0.835	0.0418	-0.308	0.55
NC(=O)NCC#Cc1ccc2c(c1)[C@]1(C(=O)N2)[C@H](c2ccc(OCCO)cc2)N2[C@H](c3ccccc3)[C@H](c3ccccc3)OC(=O)[C@H]2[C@@H]1C(=O)NC[C@H](O)c1ccccc1	1.01	-1.27	-0.375	0.0317	-0.194	-0.0572	-0.367	-0.559	0.727	0.502	0.335	0.691 (inactive)	0.0237	-0.147	0.428	0.485	-0.146	-0.449	0.0046	1.03
C=CCN1C(=O)[C@]2(O[C@H](CCn3cc([C@H](O)c4ccccc4)nn3)[C@@H]([Si](C)(C)c3ccc(OC)cc3)[C@@H]2C)c2cc(NC(=O)c3ccc(OC)cc3)ccc21	1.15	-4.74	0.5	-0.0632	-0.564	-0.0748	-0.221	-0.124	0.725	0.464	0.55	0.24 (inactive)	-0.0362	-0.135	0.015	1.02	-0.182	0.867	0.334	0.543
COc1ccc([Si](C)(C)[C@H]2[C@H](CCO)O[C@@]3(C(=O)N(Cc4cccc(N5C(=O)c6ccccc6Oc6ccccc65)c4)c4ccccc43)[C@@H]2C)cc1	0.72	-4.89	-0.296	0.29	0.53	-0.091	-0.262	-0.0816	0.449	0.71	0.446	0.142 (inactive)	-0.0647	-0.147	0.287	0.575	0.755	0.499	-0.122	0.843
O=C1C2C=CC(C(O)c3ccc([N+](=O)[O-])cc3)N(Nc3ccccc3F)C2C(=O)N1c1ccccc1 (stereo not given)	0.395	-0.288	-0.303	0.865	0.378	0.0919	0.0442	1.01	1.55	1.06	1.04	0.0431 (inactive)	-0.124	0.0323	0.703	-0.309	1.06	0.808	-0.445	0.886
O=C1OCCC=C[C@H]2OC34C=CCN(c5ccc6ccccc6c5)C(=O)[C@H]3N(CCO)C(=O)[C@@H]4C12 (stereo not given in full)	-0.988	-0.07	-0.277	-0.237	-0.419	-0.219	-0.383	-0.453	0.468	0.0797	-0.594	0.465 (inactive)	-0.571	-0.445	0.368	-0.237	-0.162	-0.362	-0.976	-0.403
C[C@@H]1ON(c2ccc(I)cc2)[C@H](c2cccc(NC(=O)OCC3c4ccccc4-c4ccccc43)c2)[C@H]1C(=O)N1C(=O)OC[C@H]1Cc1ccccc1	0.531	-0.31	0.678	0.224	-0.435	-0.142	-0.0866	-0.285	0.246	-0.0652	-0.0188	-0.222 (inactive)	0.0276	-0.126	0.456	0.367	0.111	0.668	0.926	1.01
CCCCC(O)C1C=CC2C(=O)N(c3ccccc3)C(=O)C2N1Nc1ccc([N+](=O)[O-])cc1 (stereo not given)	1.39	-0.744	0.0256	0.521	-0.118	0.0324	0.036	-0.343	0.853	0.553	0.894	0.312 (inactive)	0.27	-0.148	0.583	2.61	0.738	1.3	-0.0818	1.02
CC(C)(C)N1CC=CC23O[C@@H]4C=CCCOC(=O)C4[C@H]2C(=O)N(CCCCCCO)[C@@H]3C1=O (stereo not given in full)	0.315	0.0358	-0.807	-0.338	0.195	-0.167	-0.352	-0.0207	0.348	1.07	-0.188	-0.192 (inactive)	-0.0716	-0.124	0.834	-0.0431	0.0582	0.28	-1.29	-0.202
CN1C(=O)C2C(C1=O)C1C=C(CCCO)C2C(C2CC2)N1Cc1cccc(OC(F)(F)F)c1 (stereo not given)	1.4	-1.4	-0.306	0.807	0.951	-0.0944	-0.0709	-0.0964	1.56	0.786	1.04	0.35 (inactive)	0.0934	-0.023	0.911	2.55	0.956	1.3	-0.535	0.983
